# Measurements taken from ChEMBL document CHEMBL3988442, “University of Dundee, Small-Polar-MMV Screening Library” (2021).
# For some assays here: Measured potencies and affinities stand elsewhere.
# Legend:
# Design in all cases: scale not given: direction of the effect not stated beside the values
# [1] = molecular target: Protein translocase subunit SecA (Escherichia coli (strain K12)) (UniProt P10408); test: Assay to Identify E. coli SecA ATPase Inhibitors; assay type: functional; conditions: 30 µM
# [2] = molecular target: T1, Ubiquitin-activating enzyme e1, putative (Leishmania donovani (strain BPK282A1)) (UniProt E9BSI1); test: Leishmania donovani Ubiquitin Activating Enzyme (LdE1); assay type: functional; conditions: 30 µM
# T1 sequence (whole entry): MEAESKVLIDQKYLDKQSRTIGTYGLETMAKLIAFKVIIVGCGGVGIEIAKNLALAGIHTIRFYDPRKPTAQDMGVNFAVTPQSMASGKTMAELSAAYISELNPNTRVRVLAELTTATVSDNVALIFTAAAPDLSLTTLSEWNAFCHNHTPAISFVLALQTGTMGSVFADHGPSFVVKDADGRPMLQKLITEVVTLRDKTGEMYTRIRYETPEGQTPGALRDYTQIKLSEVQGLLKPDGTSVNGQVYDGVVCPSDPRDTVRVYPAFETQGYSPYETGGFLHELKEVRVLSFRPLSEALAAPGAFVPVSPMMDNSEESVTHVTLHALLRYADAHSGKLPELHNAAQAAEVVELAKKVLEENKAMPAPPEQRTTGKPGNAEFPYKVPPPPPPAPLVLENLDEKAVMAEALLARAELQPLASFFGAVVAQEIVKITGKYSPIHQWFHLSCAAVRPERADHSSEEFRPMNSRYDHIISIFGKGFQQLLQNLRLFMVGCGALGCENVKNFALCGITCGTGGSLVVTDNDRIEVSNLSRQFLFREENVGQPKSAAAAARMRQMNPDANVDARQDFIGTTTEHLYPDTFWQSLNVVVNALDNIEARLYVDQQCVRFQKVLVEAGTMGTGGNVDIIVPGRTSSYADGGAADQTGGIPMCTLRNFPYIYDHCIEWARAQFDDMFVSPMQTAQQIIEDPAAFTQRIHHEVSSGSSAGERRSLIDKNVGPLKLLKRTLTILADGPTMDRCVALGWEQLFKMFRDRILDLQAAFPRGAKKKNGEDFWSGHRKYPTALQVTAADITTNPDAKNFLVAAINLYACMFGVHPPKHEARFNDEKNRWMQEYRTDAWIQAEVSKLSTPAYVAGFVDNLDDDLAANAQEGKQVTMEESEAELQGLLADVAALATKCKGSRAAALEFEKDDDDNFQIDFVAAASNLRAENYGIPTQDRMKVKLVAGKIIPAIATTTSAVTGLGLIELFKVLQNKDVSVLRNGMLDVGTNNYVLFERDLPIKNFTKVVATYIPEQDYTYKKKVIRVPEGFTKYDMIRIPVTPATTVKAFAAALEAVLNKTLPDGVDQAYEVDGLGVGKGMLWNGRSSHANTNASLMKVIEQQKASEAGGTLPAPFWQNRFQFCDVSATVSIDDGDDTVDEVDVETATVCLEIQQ
# [3] = molecular target: AMP-activated protein kinase, AMPK (Homo sapiens) (UniProt P54646+O43741+P54619+Q9UGJ0+Q9Y478+Q13131+Q9UGI9); test: AMP-dependent Kinase enzyme assay. An in vitro enzyme assay that detects ADP turnover that is directly proportional to AMPK activity. This uses naive AMPK that is activated during the assay with MK-8722; assay type: functional; conditions: 30 µM
# [4] = molecular target: Sialic acid-binding Ig-like lectin 9 (Homo sapiens) (UniProt Q9Y336); test: Hs-Siglec9 ALPHAscreen SOP 20170721; conditions: 10 µM
# Trypanosoma cruzi = test: Trypanosoma cruzi phosphomannomutase and mannose-1-phosphate guanylyltransferase assay; assay type: functional; conditions: 10 µM
# [5] = molecular target: T2, Arginase-2, mitochondrial (Homo sapiens) (UniProt P78540); test: in vitro enzyme assay to detect the production of urea directly proportional to the activity of Arginase II; assay type: functional; conditions: 33.3 µM; also: in the data most compounds retested in dose-response had high values
# T2 sequence (whole entry): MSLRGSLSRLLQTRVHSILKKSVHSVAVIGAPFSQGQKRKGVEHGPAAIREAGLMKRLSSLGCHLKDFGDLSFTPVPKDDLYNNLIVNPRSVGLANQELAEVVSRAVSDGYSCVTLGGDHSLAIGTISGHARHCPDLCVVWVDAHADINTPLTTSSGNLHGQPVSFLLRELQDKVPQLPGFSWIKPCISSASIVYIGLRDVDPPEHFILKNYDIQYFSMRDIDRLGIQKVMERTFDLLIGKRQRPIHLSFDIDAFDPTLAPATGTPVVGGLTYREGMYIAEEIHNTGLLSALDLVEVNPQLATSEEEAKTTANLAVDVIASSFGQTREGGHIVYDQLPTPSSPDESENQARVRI
# [6] = molecular target: T3, Proteasome subunit beta (Trypanosoma cruzi) (UniProt O96673); test: Trypanosoma cruzi proteasome chymotrypsin-like activity (TcProtChymo) assay.; also: in the data most compounds retested in dose-response had high values; assay type: functional; conditions: 9.37 µM
# T3 sequence (whole entry): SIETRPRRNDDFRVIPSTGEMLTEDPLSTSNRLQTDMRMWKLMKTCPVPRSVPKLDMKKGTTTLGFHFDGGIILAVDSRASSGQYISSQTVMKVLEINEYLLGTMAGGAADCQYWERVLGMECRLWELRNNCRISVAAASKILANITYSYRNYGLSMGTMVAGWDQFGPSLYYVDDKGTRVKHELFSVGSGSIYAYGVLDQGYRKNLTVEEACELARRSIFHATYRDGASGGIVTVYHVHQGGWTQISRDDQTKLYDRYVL
# Homo sapiens = species: Homo sapiens; test: To identify inhibition of the IFN signalling (Jak-Stat) pathway via expression of an eGFP reporter gene under the control of an IFN-stimulated response element (ISRE) containing MxA promoter.; assay type: functional; conditions: 30 µM
# [7] = molecular target: T4, Tyrosyl-tRNA synthetase, putative (Trypanosoma cruzi (strain CL Brener)) (UniProt Q4DSP6); test: Trypanosoma cruzi tyrosyl tRNA synthetase (TcYRS) _High Tyrosine SOP; assay type: functional; conditions: 30 µM; also: in the data most compounds retested in dose-response had high values
# T4 sequence (whole entry): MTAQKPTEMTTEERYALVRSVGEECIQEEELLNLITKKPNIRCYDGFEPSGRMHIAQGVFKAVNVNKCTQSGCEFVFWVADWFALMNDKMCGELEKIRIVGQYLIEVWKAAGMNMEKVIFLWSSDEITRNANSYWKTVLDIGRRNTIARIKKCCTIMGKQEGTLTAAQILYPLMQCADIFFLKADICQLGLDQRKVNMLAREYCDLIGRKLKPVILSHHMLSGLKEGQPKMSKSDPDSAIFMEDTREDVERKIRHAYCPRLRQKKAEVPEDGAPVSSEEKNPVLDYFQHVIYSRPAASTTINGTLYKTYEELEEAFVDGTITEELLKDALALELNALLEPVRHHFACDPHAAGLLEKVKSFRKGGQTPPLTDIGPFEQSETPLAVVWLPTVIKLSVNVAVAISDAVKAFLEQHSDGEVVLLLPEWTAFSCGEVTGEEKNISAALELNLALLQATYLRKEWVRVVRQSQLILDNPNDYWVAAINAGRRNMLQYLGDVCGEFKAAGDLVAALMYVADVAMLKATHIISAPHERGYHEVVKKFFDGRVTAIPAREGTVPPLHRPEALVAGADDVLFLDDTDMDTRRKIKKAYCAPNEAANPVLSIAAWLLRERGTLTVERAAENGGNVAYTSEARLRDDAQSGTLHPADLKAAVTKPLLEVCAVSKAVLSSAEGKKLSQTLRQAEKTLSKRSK
# [8] = molecular target: T4, Tyrosyl-tRNA synthetase, putative (Trypanosoma cruzi (strain CL Brener)); test: Trypanosoma cruzi tyrosyl tRNA synthetase (TcYRS) SOP; assay type: functional; conditions: 30 µM
# [9] = molecular target: Chromo domain-containing protein 1 (Saccharomyces cerevisiae (strain ATCC 204508 / S288c) (Baker's yeast)) (UniProt P32657); test: ScCHD-1 Enzyme Inhibition Assay; assay type: functional; conditions: 30 µM; also: in the data most compounds retested in dose-response had high values
# Sequence of Chromo domain-containing protein 1 (Saccharomyces cerevisiae (strain ATCC 204508 / S288c) (Baker's yeast)) (P32657 whole entry, the tested form may be a part): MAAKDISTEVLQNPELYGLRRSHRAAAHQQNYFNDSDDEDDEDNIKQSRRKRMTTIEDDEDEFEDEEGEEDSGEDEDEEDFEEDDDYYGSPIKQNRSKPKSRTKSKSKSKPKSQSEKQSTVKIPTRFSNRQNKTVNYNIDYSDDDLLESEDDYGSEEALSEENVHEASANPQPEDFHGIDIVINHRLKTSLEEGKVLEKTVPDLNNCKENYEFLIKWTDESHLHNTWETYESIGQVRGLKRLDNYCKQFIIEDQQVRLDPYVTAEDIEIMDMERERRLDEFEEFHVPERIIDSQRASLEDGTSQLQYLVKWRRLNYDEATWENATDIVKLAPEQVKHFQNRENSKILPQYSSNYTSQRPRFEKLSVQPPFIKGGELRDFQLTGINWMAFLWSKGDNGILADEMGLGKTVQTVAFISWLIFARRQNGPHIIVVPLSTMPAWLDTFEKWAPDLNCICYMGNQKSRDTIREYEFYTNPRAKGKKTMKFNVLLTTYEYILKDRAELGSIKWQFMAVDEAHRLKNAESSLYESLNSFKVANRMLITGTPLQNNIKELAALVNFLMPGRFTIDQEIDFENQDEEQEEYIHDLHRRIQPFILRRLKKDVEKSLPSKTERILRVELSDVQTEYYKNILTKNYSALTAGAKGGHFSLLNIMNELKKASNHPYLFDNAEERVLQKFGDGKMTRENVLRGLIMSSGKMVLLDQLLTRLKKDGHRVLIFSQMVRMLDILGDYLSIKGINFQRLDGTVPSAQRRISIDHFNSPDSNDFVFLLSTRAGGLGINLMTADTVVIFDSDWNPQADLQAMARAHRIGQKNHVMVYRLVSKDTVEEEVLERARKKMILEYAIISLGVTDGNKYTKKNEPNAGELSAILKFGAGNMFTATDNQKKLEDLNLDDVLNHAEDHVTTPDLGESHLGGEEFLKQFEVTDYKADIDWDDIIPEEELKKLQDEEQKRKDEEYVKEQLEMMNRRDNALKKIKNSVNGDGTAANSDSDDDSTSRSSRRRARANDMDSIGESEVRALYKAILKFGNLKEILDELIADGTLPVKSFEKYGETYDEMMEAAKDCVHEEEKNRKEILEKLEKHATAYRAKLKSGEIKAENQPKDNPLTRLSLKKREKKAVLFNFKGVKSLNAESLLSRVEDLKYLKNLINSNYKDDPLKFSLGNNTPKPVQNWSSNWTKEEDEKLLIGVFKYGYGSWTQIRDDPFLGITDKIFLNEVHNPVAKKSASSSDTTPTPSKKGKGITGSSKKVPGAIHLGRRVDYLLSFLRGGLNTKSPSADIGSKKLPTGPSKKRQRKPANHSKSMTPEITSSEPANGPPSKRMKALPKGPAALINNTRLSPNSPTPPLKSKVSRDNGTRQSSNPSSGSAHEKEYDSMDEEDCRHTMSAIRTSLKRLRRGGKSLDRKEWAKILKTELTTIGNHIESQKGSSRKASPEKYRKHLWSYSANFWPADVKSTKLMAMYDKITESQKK
# Sequence of Sialic acid-binding Ig-like lectin 9 (Homo sapiens) (Q9Y336 whole entry): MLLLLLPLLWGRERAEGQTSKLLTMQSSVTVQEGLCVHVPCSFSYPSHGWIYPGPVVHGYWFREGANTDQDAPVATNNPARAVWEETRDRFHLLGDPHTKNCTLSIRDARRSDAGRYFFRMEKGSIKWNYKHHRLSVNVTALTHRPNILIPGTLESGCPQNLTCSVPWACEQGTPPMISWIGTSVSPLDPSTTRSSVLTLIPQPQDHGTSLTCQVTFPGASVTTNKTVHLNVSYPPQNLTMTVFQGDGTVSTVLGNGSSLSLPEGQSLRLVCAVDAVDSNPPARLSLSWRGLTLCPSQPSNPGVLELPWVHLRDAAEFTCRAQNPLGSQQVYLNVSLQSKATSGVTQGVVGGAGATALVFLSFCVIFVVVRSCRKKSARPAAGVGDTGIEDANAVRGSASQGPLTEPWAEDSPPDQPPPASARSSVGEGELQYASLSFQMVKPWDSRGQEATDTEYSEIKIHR
# Sequence of Protein translocase subunit SecA (Escherichia coli (strain K12)) (P10408 whole entry): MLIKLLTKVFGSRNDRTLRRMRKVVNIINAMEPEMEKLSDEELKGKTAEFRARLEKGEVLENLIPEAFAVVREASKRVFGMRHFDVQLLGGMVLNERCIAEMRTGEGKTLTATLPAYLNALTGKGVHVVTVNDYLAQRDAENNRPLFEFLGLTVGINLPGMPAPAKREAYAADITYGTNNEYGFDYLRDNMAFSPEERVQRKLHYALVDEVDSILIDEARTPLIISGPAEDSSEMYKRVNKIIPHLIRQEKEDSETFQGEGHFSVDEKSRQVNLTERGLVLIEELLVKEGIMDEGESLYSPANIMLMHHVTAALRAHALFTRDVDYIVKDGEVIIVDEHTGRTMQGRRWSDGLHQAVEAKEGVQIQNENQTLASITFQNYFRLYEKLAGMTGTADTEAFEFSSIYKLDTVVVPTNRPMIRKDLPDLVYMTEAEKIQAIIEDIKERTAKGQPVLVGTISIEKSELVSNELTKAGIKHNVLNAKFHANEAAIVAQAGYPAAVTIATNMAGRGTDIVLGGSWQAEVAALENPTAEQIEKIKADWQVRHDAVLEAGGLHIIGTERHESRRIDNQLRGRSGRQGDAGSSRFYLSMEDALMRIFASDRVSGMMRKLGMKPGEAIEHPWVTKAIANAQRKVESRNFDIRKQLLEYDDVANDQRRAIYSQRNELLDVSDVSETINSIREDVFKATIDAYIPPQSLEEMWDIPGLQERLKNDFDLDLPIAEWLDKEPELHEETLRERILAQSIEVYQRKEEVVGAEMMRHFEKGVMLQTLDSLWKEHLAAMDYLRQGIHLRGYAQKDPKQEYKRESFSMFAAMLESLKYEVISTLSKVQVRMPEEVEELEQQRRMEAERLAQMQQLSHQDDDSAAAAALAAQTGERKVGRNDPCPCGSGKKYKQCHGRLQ
Structure (SMILES),Percent Effect [1] [%],Percent Effect [2] [%],Percent Effect [3] [%],Percent Effect [4] [%],Percent Effect (Trypanosoma cruzi) [%],Percent Effect [5] [%],Percent Effect [6] [%],Percent Effect (Homo sapiens) [%],Percent Effect [7] [%],Percent Effect [8] [%],Percent Effect [9] [%]
Cc1nc(CC(=O)N2CCCN(c3ccc(C#N)cc3)CC2)cs1,-2.43,0,5.74,-0.961,-5.55,-4.73,14.5,2.28,2.13,5.2,-1.52
CN(C)c1nccc(N2CCO[C@H]3CN(CC4CCOCC4)C[C@H]32)n1,1.86,11,-5.46,12.4,4.37,-3.59,10.5,30.6,4.17,18.5,-7.93
Cc1occc1C(=O)N1CCCC2(CCN(CCN3CCCC3)C2=O)C1 (configuration not stated),-3.31,-2.6,-1.22,14.5,6.79,-12.4,7.82,-2.84,-11.8,-11.1,-0.372
NC(=O)c1ccc(OCC(=O)N2CCCC(n3cccn3)C2)cc1 (configuration not stated),-3.58,15.6,6.85,2.82,-2.06,1.9,7.2,1.54,7.62,14.1,-7.55
CC(C)Oc1ncc(C(=O)N2CCC(NC(=O)C3CC3)CC2)cc1Cl,-5.61,-2.74,-0.0193,-3.72,-5.56,-0.798,12.8,5.13,0,6.17,-0.607
O=C(Cc1ccccn1)N1CCN(C(=O)c2cccc3[nH]ncc23)CC1,-1.44,3.8,15.9,-3.99,-0.103,2.8,5.15,4.63,5.21,5.06,-0.724
Cc1nc(COC[C@]23COC[C@H]2CN(Cc2ccoc2)C3)cs1,-4.99,0,-4.16,13.2,6.94,0.248,-2.49,-33.4,3.23,11.1,-1.94
CCCNC(=O)c1sccc1N(C)S(=O)(=O)c1ccc(Cl)cc1,1.13,7.89,-1.42,-7.73,-8.67,9.47,13.3,38.4,-4.25,-2.6,-1.51
COc1ccc(Oc2cncc(C3CCCN3C(C)=O)n2)cc1 (configuration not stated),-0.946,12.2,4.91,-7.65,-3.56,0.696,9.36,15.2,0,3.9,-11.7
CCCNC(=O)C1CCN(Cc2csc(C(C)(C)C)n2)CC1,-0.61,10.1,-4.65,-1.57,-4.44,6.08,6.63,12.5,-0.493,8.86,-6.15
CCCc1noc(CCC(=O)N2CCCC2c2noc(C3CC3)n2)n1 (configuration not stated),-5.01,10.1,1.8,21.9,-0.85,1.52,-1.56,12,1.48,1.27,-2.93
CN(Cc1cnn(C)c1)C(=O)NCc1csc(Br)c1,-1.72,16.2,10.9,-2.71,-8.08,2.77,14.7,17.1,-3.96,-1.22,-6.6
COCCN1C(=O)CO[C@H]2CN(Cc3c[nH]nc3-c3ccccc3)C[C@@H]21,-5.09,12.2,8.07,9.93,2.77,-5.8,2.34,19.6,2.15,6.49,-22.8
CC(=O)N1CCC(CN2CCN(Cc3nccn3C)C(C)C2)CC1 (configuration not stated),-0.614,18.9,-4.02,-8.56,-2.14,4.25,14.5,17.6,9.9,15.8,-2.18
O=C1NCCCCC1Sc1nnc(C2CC2)n1C1CC1 (configuration not stated),1.19,11,-3.07,-9.6,3.72,8.64,18.5,23.5,5.38,15,-13.5
Cc1nnc(N2CC[C@H]3C[C@H](C(=O)N4CCOCC4)O[C@H]3C2)s1,-2.55,0,5.32,2.05,0.0978,-0.955,14.6,-19.4,1.08,5.13,1.53
Cc1ccc(C(=O)N2C[C@@H]3COC[C@]3(COc3cccnc3)C2)cn1,1.3,18.9,0.636,-16.3,1.07,7.33,13.3,30.2,4.32,7.69,4.76
CN(C)CCn1c(=O)oc2ccc(NC(=O)C3CCCO3)cc21 (configuration not stated),-6.72,5.33,-5.94,4.64,-1.85,1.56,6.8,5.49,8.2,11.1,-5.1
Cn1nc(C2CCCN(Cc3ccsc3)C2)c2nccnc21 (configuration not stated),-0.97,9.46,11.9,-2.94,-2.37,-0.696,4.68,3.34,1.07,6.49,-19.8
CC(C)(C)c1n[nH]c(C2CN(C(=O)c3cc(Cl)c[nH]3)CCO2)n1 (configuration not stated),-6.35,15.8,3.14,10.4,3.99,-5.92,17.2,-3.03,2.13,15.6,-6.65
CCOc1cc(C)ccc1NC(=O)N(C)Cc1cnn(C)c1,-3.73,10.8,-11.8,16.5,4.81,0.401,-2.52,11.9,6.4,16.1,-9.07
CCN(Cc1nc2c(cnn2C)c(=O)[nH]1)c1cccc(Cl)c1,-2.52,10.4,4.11,-5.62,1.27,0.632,14.3,16.2,1.91,14.1,-9.43
